Laboratory results taken from PMC4242493, “Sequence specificity incompletely defines the genome-wide occupancy of Myc”.
In all, about 33,000 sequences were measured (“normalized occupancy”: median about 0.075, highest 2% from about 0.095 on). The sample holds the highest values, similar sequences and a random draw of the others, so the mix is not that of the screen.

Target: MaxL homodimer (Homo sapiens, UniProt P61244 1-160)
Assay: universal protein-binding microarray (PBM); PBS-based mixture, 10 nM His-tagged protein dimer, 2% milk, 200 ng/uL BSA, 50 ng/uL salmon testes DNA, 0.02% TX-100; detection with Alexa 488 anti-His antibody;; high values mean tight binding
Details: protein: recombinant; tags: C-terminal His-tag (pET21a); chain copies: 2; dsDNA, one strand shown
Outline: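 Each 8-mer received a fluorescence intensity from GenePix 4400A scans of Agilent 4 x 44 K 'all 10-mer' universal arrays. Those arrays had been incubated with His-tagged protein dimer at 10 nM, and the bound protein was marked with a fluorophore-conjugated anti-His antibody at 10 ng/μL. Binding occupancy is the intensity scaled to that of the highest-ranked sequence word.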

MaxL homodimer, sequence (P61244 whole entry): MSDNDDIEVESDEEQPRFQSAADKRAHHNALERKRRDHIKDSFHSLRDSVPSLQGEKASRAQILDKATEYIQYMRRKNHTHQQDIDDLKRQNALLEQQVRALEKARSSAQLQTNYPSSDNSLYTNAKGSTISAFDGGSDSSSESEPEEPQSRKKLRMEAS

Row | Sequence | binding signal
1 | CACGAGGC | 0.134 normalized occupancy
2 | AGGTTTTA | 0.0742 normalized occupancy
3 | AATAGTAA | 0.0776 normalized occupancy
4 | CCGCATCA | 0.0853 normalized occupancy
5 | AAGTTCAG | 0.0751 normalized occupancy
6 | GCATGTAC | 0.0973 normalized occupancy
7 | AGCATGGC | 0.102 normalized occupancy
8 | CGTCACTC | 0.074 normalized occupancy
9 | CACGCGGG | 0.145 normalized occupancy
10 | TTCAAGAA | 0.0738 normalized occupancy
11 | TAGCATGA | 0.0921 normalized occupancy
12 | GACGCTTA | 0.0768 normalized occupancy
13 | TACGCGTA | 0.0797 normalized occupancy
14 | CCGTGTAG | 0.0808 normalized occupancy
15 | AAAAGGGA | 0.0725 normalized occupancy
16 | AAGCATAC | 0.0751 normalized occupancy
17 | ACATAAGA | 0.0789 normalized occupancy
18 | GACATTTA | 0.0853 normalized occupancy
19 | CCATGTGA | 0.154 normalized occupancy
20 | AATGCCGC | 0.0765 normalized occupancy
21 | ACATCCCG | 0.0795 normalized occupancy
22 | AATATAAG | 0.0817 normalized occupancy
23 | GCCACAGC | 0.0723 normalized occupancy
24 | ACAGCATC | 0.0767 normalized occupancy
25 | GCTACGAC | 0.078 normalized occupancy

Row | Sequence | binding signal
26 | CAAGCGAG | 0.0757 normalized occupancy
27 | ATACAAGG | 0.0755 normalized occupancy
28 | CGCTAATC | 0.0771 normalized occupancy
29 | AACATGGT | 0.0843 normalized occupancy
30 | ACATATGT | 0.0906 normalized occupancy
31 | CATCGTGG | 0.0917 normalized occupancy
32 | AGCACATA | 0.0807 normalized occupancy
33 | CACGCTAG | 0.0976 normalized occupancy
34 | AGTCATGG | 0.0855 normalized occupancy
35 | AACATGTA | 0.0923 normalized occupancy
36 | CACGCATA | 0.0976 normalized occupancy
37 | AAATGGGG | 0.0777 normalized occupancy
38 | ACATGTAG | 0.101 normalized occupancy
39 | AACGTTAC | 0.0772 normalized occupancy
40 | ACATCCTA | 0.0822 normalized occupancy
41 | CTTGTGCC | 0.0778 normalized occupancy
42 | AAATGTAA | 0.0834 normalized occupancy
43 | CCTGCACG | 0.0845 normalized occupancy
44 | ACAGGTTG | 0.0821 normalized occupancy
45 | CAACGTTG | 0.083 normalized occupancy
46 | ATACGTAT | 0.0856 normalized occupancy
47 | ACACTGAC | 0.0742 normalized occupancy
48 | AAAACGTA | 0.0744 normalized occupancy
49 | CCATATGC | 0.1 normalized occupancy
50 | CAAGAGGG | 0.0744 normalized occupancy

Row | Sequence | binding signal
51 | ATGCCACG | 0.101 normalized occupancy
52 | ATCGTGGA | 0.084 normalized occupancy
53 | AGCCATGC | 0.0996 normalized occupancy
54 | CGCTTATA | 0.0805 normalized occupancy
55 | GATGCACA | 0.0921 normalized occupancy
56 | ACACGCGG | 0.143 normalized occupancy
57 | AACGTGGG | 0.114 normalized occupancy
58 | ATCATTCG | 0.0804 normalized occupancy
59 | CCGTGTGC | 0.0858 normalized occupancy
60 | GATGCATC | 0.0787 normalized occupancy
61 | CCACGTTC | 0.0913 normalized occupancy
62 | CCGTGTAC | 0.0796 normalized occupancy
63 | AAATAGCA | 0.0843 normalized occupancy
64 | AGCATTGA | 0.0777 normalized occupancy
65 | GACGTTTA | 0.0757 normalized occupancy
66 | CCGCTTAC | 0.0724 normalized occupancy
67 | ACCAAGCG | 0.0722 normalized occupancy
68 | AGCACGTG | 1 normalized occupancy
69 | GCCATGGC | 0.0823 normalized occupancy
70 | ACGCGCTG | 0.077 normalized occupancy
71 | AATGGCTC | 0.0777 normalized occupancy
72 | ACCATGGT | 0.0862 normalized occupancy
73 | TACGAGGA | 0.0793 normalized occupancy
74 | GCGACAGC | 0.0756 normalized occupancy
75 | AACGAGGC | 0.0809 normalized occupancy

Row | Sequence | binding signal
76 | ATAATGAC | 0.0804 normalized occupancy
77 | TACTTATA | 0.0836 normalized occupancy
78 | ACGTGTTG | 0.109 normalized occupancy
79 | AAGCGTTG | 0.076 normalized occupancy
80 | ATGTGTCG | 0.0903 normalized occupancy
81 | CCGTGTTA | 0.0848 normalized occupancy
82 | CGTGTTCA | 0.1 normalized occupancy
83 | CCAGGTCG | 0.0731 normalized occupancy
84 | ATGCATGA | 0.0997 normalized occupancy
85 | GCGCATGA | 0.0897 normalized occupancy
86 | AGTGATGG | 0.0766 normalized occupancy
87 | GTATGCCA | 0.0806 normalized occupancy
88 | AAAATTGA | 0.0757 normalized occupancy
89 | AATTTCTA | 0.0767 normalized occupancy
90 | CACGTTTC | 0.105 normalized occupancy
91 | ACGTGCGC | 0.113 normalized occupancy
92 | ACGGATGC | 0.0722 normalized occupancy
93 | ACACGAGT | 0.0979 normalized occupancy
94 | ATGCGTCC | 0.0782 normalized occupancy
95 | ATTGATTG | 0.0769 normalized occupancy
96 | CCCGTGGA | 0.0823 normalized occupancy
97 | CTGCGTGC | 0.0861 normalized occupancy
98 | ATCGCATC | 0.0742 normalized occupancy
99 | ACAATGTG | 0.0995 normalized occupancy
100 | AGGCTACA | 0.0725 normalized occupancy

Row | Sequence | binding signal
101 | CTGGCACA | 0.0744 normalized occupancy
102 | CCATGTAC | 0.086 normalized occupancy
103 | ACGCCTCC | 0.0771 normalized occupancy
104 | CCGTGGGA | 0.0775 normalized occupancy
105 | ACCATGTG | 0.225 normalized occupancy
106 | CATCCACG | 0.108 normalized occupancy
107 | AGTGTCAT | 0.0822 normalized occupancy
108 | ATTATTCG | 0.0765 normalized occupancy
109 | GGTAGTCA | 0.0743 normalized occupancy
110 | CACAATGG | 0.0783 normalized occupancy
111 | GCGCGCGC | 0.0821 normalized occupancy
112 | CATGTACC | 0.0843 normalized occupancy
113 | AAGCATCC | 0.0817 normalized occupancy
114 | ACGCGTCC | 0.0815 normalized occupancy
115 | GCCACGCA | 0.0915 normalized occupancy
116 | CGCATTCA | 0.0752 normalized occupancy
117 | GGCGTGAA | 0.0776 normalized occupancy
118 | CTACCACA | 0.0867 normalized occupancy
119 | GAATGGTA | 0.08 normalized occupancy
120 | AGCACGCT | 0.104 normalized occupancy
121 | AACATGCG | 0.101 normalized occupancy
122 | AAGGCATT | 0.0725 normalized occupancy
123 | ACGAGAGG | 0.0776 normalized occupancy
124 | GGTACCCA | 0.0727 normalized occupancy
125 | ATACTGGC | 0.0812 normalized occupancy

Row | Sequence | binding signal
126 | AAAGCGCG | 0.0769 normalized occupancy
127 | AGATTTGC | 0.0766 normalized occupancy
128 | CCAAACGC | 0.073 normalized occupancy
129 | GTTTAGAA | 0.0757 normalized occupancy
130 | AGCATGCA | 0.114 normalized occupancy
131 | ACATGGTA | 0.104 normalized occupancy
132 | AGATGTTG | 0.0819 normalized occupancy
133 | ACACGCGC | 0.112 normalized occupancy
134 | TATGCACA | 0.0883 normalized occupancy
135 | GACCACCA | 0.0803 normalized occupancy
136 | GCACGTCC | 0.0788 normalized occupancy
137 | AAACATTA | 0.0779 normalized occupancy
138 | TTAATGAA | 0.0772 normalized occupancy
139 | GCAACAGA | 0.0747 normalized occupancy
140 | GACAGAGA | 0.0724 normalized occupancy
141 | CCGTGCAC | 0.0816 normalized occupancy
142 | ATCACGCC | 0.0864 normalized occupancy
143 | GAGCGTGA | 0.0923 normalized occupancy
144 | AACGTTAG | 0.0732 normalized occupancy
145 | AACACGAG | 0.11 normalized occupancy
146 | GGCATCAC | 0.0813 normalized occupancy
147 | ACCCCGTA | 0.0818 normalized occupancy
148 | CTACCCCA | 0.0788 normalized occupancy
149 | ACCCACGA | 0.0913 normalized occupancy
150 | GATGTCCA | 0.0757 normalized occupancy

Row | Sequence | binding signal
151 | ACTTGTAG | 0.073 normalized occupancy
152 | AATTACAG | 0.0778 normalized occupancy
153 | TCTCCAAA | 0.0803 normalized occupancy
154 | CATGTGAA | 0.127 normalized occupancy
155 | CATGCAGC | 0.0946 normalized occupancy
156 | AGTCCCCC | 0.0801 normalized occupancy
157 | AGAACGCA | 0.0762 normalized occupancy
158 | AGAGCCGA | 0.0723 normalized occupancy
159 | AACCACAA | 0.0762 normalized occupancy
160 | CAGCGCGC | 0.0795 normalized occupancy
161 | TACCTTAA | 0.072 normalized occupancy
162 | AAGTGCAC | 0.0774 normalized occupancy
163 | AGGATGTG | 0.0831 normalized occupancy
164 | AGCATGCT | 0.134 normalized occupancy
165 | ACAGGTGC | 0.0832 normalized occupancy
166 | TCGTGCAA | 0.0766 normalized occupancy
167 | ATGAAGGG | 0.0755 normalized occupancy
168 | AATGGGAA | 0.0775 normalized occupancy
169 | AGCATTTC | 0.0792 normalized occupancy
170 | CTCATGAG | 0.0946 normalized occupancy
171 | CACGCAAG | 0.0838 normalized occupancy
172 | AATGAGGC | 0.0776 normalized occupancy
